22 molecules from PubChem BioAssay (NCATS) can be followed below.

SMILES strings stand for the structures. Several values for one entry are separate records, joined by “and”; a condition that tells them apart may be missing. Equal entries are not always repeated. Records with an inconclusive call do not appear. Activity calls are given as the source filed them.

Sequence of Peroxisome proliferator-activated receptor delta (Homo sapiens) (Q03181 whole entry, looked up): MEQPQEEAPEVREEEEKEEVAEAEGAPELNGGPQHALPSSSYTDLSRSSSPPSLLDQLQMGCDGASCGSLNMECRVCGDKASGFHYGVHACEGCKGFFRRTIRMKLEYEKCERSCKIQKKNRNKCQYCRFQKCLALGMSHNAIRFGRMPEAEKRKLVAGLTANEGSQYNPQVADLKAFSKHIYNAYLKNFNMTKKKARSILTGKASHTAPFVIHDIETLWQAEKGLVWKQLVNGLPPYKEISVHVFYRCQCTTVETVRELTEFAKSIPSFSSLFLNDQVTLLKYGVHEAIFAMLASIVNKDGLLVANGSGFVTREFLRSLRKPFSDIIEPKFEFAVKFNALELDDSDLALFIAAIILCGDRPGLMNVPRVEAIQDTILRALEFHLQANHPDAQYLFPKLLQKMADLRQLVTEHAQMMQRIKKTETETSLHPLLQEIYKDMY
Sequence of Peroxisome proliferator-activated receptor gamma (Homo sapiens) (P37231 whole entry, looked up): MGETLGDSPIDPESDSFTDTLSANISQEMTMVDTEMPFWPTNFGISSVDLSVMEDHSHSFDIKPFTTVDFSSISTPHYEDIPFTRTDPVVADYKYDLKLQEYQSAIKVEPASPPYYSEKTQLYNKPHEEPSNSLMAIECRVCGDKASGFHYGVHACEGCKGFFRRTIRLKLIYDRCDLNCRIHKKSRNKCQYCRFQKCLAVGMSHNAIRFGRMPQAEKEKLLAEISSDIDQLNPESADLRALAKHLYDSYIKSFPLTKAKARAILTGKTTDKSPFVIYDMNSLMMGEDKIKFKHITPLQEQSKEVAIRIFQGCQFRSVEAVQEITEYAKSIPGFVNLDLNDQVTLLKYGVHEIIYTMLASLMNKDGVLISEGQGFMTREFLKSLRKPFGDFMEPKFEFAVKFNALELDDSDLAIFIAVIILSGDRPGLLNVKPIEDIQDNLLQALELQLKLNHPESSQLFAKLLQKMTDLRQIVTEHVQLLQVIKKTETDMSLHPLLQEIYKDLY

One assay deals with Glucocorticoid receptor (Homo sapiens) (UniProt P04150). Description: qHTS assay for small molecule antagonists of glucocorticoid receptor signaling (AID 588533; active = well fitted inhibition curve with a large enough effect in the signal ratio, with a control signal flat, not every such curve was filed as active; the % refers to the signal ratio;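 note: cells stimulated with 2 nM dexamethasone as agonist; % is set by controls: 0 for no effect and ±100 for the full control effect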). The following applies: HeLa MMTV-bla, GRE beta-lactamase ratio, antagonist mode, 18 h; series mostly up to 76.8 µM. The method in brief: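 Antagonist-mode qHTS: compound titrations added to GRE-bla HeLa cells, then dexamethasone 2 nM final; 18 h, 37 C. CCF4 FRET fluorescence normalized to dexamethasone and DMSO; IC50 from Hill fit.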
Sequence of Glucocorticoid receptor (Homo sapiens) (P04150 whole entry, looked up): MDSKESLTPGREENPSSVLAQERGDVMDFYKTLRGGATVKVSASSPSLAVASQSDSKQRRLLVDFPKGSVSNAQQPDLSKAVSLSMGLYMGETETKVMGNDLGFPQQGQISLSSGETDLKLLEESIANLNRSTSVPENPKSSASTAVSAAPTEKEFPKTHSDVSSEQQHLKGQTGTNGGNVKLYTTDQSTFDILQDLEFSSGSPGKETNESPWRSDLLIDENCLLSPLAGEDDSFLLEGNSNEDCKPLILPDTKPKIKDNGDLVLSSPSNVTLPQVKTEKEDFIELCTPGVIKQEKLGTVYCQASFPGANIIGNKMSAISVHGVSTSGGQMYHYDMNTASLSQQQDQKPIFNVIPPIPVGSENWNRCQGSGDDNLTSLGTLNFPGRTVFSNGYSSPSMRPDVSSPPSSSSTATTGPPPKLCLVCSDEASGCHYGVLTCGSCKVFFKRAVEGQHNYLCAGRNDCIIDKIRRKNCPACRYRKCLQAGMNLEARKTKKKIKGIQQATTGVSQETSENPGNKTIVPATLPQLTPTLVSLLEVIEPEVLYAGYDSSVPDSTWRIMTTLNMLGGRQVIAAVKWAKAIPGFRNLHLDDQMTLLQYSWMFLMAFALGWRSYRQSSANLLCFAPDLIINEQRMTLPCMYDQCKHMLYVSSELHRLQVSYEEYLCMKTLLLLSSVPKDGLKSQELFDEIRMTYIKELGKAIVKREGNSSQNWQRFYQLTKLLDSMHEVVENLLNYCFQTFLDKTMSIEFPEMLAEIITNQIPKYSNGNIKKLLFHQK
On the technique in general: qHTS replaces the single test concentration by a dilution series.
For the molecule `COc1ccccc1O`, the outcome was inactive.
With `CCOC(=O)c1ccc(O)cc1`, the outcome was inactive.
The same measure, in the same setting: for `Oc1cccc(O)c1` the value was “inactive”; for `CCCCCCCCCCCCOS(=O)(=O)O`, “inactive”.
On the same count and under the same terms, for `O=C1c2c(O)cccc2Cc2cccc(O)c21` the value was “inactive”; for `O=C1O[C@H]([C@@H](O)CO)C(O)=C1O`, “inactive”; for `Cc1cc(CC(=O)O)n(C)c1C(=O)c1ccc(Cl)cc1`, “inactive”.
Regarding `CC(O)CN(CCN(CC(C)O)CC(C)O)CC(C)O` (configuration not stated), the outcome was inactive.
On to `NC(=O)N/N=C/c1ccc([N+](=O)[O-])o1`, for which the result was inactive.
As for `CC1(C)[C@@H]2CC[C@@]1(C)C(=O)C2`, the result was inactive.
On to `NCCNCCNCCNCCN`, for which the outcome was inactive.
`Nc1ccc(S(=O)(=O)Nc2nccs2)cc1`: the outcome was inactive.
Regarding `CC(O)COc1ccccc1` (configuration not stated), the outcome was inactive.
In the case of `CC12CCC(CC1)C(C)(C)O2`, the outcome was inactive.
Consider `CCCCC(CC)COC(=O)c1ccccc1O` (configuration not stated), for which the outcome was inactive.
`CCCCOC(=O)c1ccc(O)cc1`: the result was inactive.
Still for that read-out and setting: for `CCCc1c(OCCCCc2nn[nH]n2)ccc(C(C)=O)c1O` the value was “inactive”; for `NCCNCCNCCN`, “inactive”.

System in the next assay: not listed separately
Description: qHTS assay for small molecule antagonists of peroxisome proliferator-activated receptor delta signaling (AID 588535; active = well fitted inhibition curve with a large enough effect in the signal ratio, with a control signal flat, not every such curve was filed as active; the % refers to the signal ratio;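 for max response: cells co-treated with a PPAR-delta agonist as stimulator during compound exposure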). The conditions noted are these: HEK293T PPARd-UAS-bla, beta-lactamase FRET ratio, 18 h; 460 nm channel. The method in brief:
(§1)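 Fluorescence from CCF4-loaded GeneBLAzer PPAR-delta-UAS-bla HEK293T cells (2 hrs RT loading) quantified reporter inhibition after an 18 hr, 37 C compound exposure across a titration.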
Consider `COc1ccccc1O`, for which the max response was -6.63% and -4.79%.
As to `O=C1NS(=O)(=O)c2ccccc21`, the max response was 2.93%.
The same measure, in the same setting: under `CCOC(=O)c1ccc(O)cc1` stands -12.7%; under `Oc1cccc(O)c1`, 15.8%; under `O=C1c2c(O)cccc2Cc2cccc(O)c21`, -22%.
`O=C1O[C@H]([C@@H](O)CO)C(O)=C1O`: the max response was -14.8%.
For the molecule `CC(O)CN(CCN(CC(C)O)CC(C)O)CC(C)O` (configuration not stated), the max response was found to be 30%.
As to `NC(=O)N/N=C/c1ccc([N+](=O)[O-])o1`, the max response was determined as 4.74%.
`CC1(C)[C@@H]2CC[C@@]1(C)C(=O)C2`: the max response came out at 5.89%.
With `CC(O)COc1ccccc1` (configuration not stated), the max response was found to be 6.24%.
Consider `CC12CCC(CC1)C(C)(C)O2`, for which the max response was -10.6%.
Regarding `CCCCC(CC)COC(=O)c1ccccc1O` (configuration not stated), the max response was -34.6%.
Same read-out and setting: under `CCCCOC(=O)c1ccc(O)cc1` stands -14.2%; under `[Cl][In]([Cl])[Cl]`, 29.3%; under `NCCNCCNCCN`, 26%.

The target in a further assay is Peroxisome proliferator-activated receptor delta (Homo sapiens) (UniProt Q03181). Described as above. The following applies: HEK293T PPARd-UAS-bla, beta-lactamase FRET ratio, 18 h; series mostly up to 76.7 µM. The method in brief:
as §1
On to `COc1ccccc1O`, for which the result was inactive.
As to `O=C1NS(=O)(=O)c2ccccc21`, the outcome was inactive.
With `CCOC(=O)c1ccc(O)cc1`, the outcome was inactive.
On to `Oc1cccc(O)c1`, for which the outcome was inactive.
Turning to `O=C1c2c(O)cccc2Cc2cccc(O)c21`, the result was inactive.
Still for that read-out and setting: under `O=C1O[C@H]([C@@H](O)CO)C(O)=C1O` stands “inactive”; under `CC(O)CN(CCN(CC(C)O)CC(C)O)CC(C)O` (configuration not stated), “inactive”; under `NC(=O)N/N=C/c1ccc([N+](=O)[O-])o1`, “inactive”.
Consider `CC1(C)[C@@H]2CC[C@@]1(C)C(=O)C2`, for which the outcome was inactive.
Take `CC(O)COc1ccccc1` (configuration not stated): the result was inactive.
In the case of `CC12CCC(CC1)C(C)(C)O2`, the result was inactive.
Regarding `CCCCC(CC)COC(=O)c1ccccc1O` (configuration not stated), the result was inactive.
The same measure, in the same setting: under `CCCCOC(=O)c1ccc(O)cc1` stands “inactive”; under `[Cl][In]([Cl])[Cl]`, “inactive”; under `NCCNCCNCCN`, “inactive”.

A further assay concerns the target Peroxisome proliferator-activated receptor gamma (Homo sapiens) (UniProt P37231). In words: qHTS assay for small molecule agonists of peroxisome proliferator-activated receptor gamma signaling (AID 588536; active = well fitted curve in the direction sought with a large enough effect in the signal ratio, with a control signal flat, not every such curve was filed as active; the % refers to the signal ratio;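 note: 0% = DMSO basal wells and 100% = rosiglitazone at 2 µM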). The conditions noted are these: HEK293 PPARg-UAS-bla, beta-lactamase ratio, 16 h, percent of rosiglitazone response, DMSO as zero; series mostly up to 76.7 µM. The method in brief: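 This is an agonist-mode beta-lactamase reporter assay in HEK293 PPAR-gamma-UAS-bla cells with 1% charcoal/dextran FBS. Compound titrations ran 16 h at 37 C before CCF4 detection. EC50 and efficacy are Hill fits scaled to 2 uM rosiglitazone (100%) and DMSO basal.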
As for `Cc1cccc(Nc2cc(Cl)nc(SCC(=O)O)n2)c1C`, the result was inactive.
Consider `COc1ccccc1O`, for which the result was inactive.
Consider `O=C1NS(=O)(=O)c2ccccc21`, for which the outcome was inactive.
Consider `Oc1cccc(O)c1`, for which the result was inactive.
For the molecule `CCCCCCCCCCCCOS(=O)(=O)O`, the outcome was inactive.
As for `O=C1c2c(O)cccc2Cc2cccc(O)c21`, the result was inactive.
The same measure, in the same setting: under `O=C1O[C@H]([C@@H](O)CO)C(O)=C1O` stands “inactive”; under `CC(O)CN(CCN(CC(C)O)CC(C)O)CC(C)O` (configuration not stated), “inactive”; under `NC(=O)N/N=C/c1ccc([N+](=O)[O-])o1`, “inactive”.
As to `Nc1ccc(S(=O)(=O)Nc2nccs2)cc1`, the outcome was inactive.
Same read-out and setting: for `CC(O)COc1ccccc1` (configuration not stated) the value was “inactive”; for `CC12CCC(CC1)C(C)(C)O2`, “inactive”; for `CCCCC(CC)COC(=O)c1ccccc1O` (configuration not stated), “inactive”.

For a further assay the target is unchanged. Description: qHTS assay for small molecule antagonists of peroxisome proliferator-activated receptor gamma signaling (AID 588537; active = well fitted inhibition curve with a large enough effect in the signal ratio, with a control signal flat, not every such curve was filed as active; the % refers to the signal ratio;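 note: reporter cells co-stimulated with 50 nM rosiglitazone agonist during compound treatment; % of control where 0% means no effect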). The following applies: HEK293 PPARg-UAS-bla, beta-lactamase ratio, antagonist mode; series mostly up to 76.8 µM. The method in brief:
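Fluorescence at 460 and 530 nm (405 nm excitation) reported beta-lactamase cleavage of CCF4 after 2 h room-temperature loading. HEK293 reporter cells in 1% charcoal/dextran-treated FBS had received compound and rosiglitazone for 16 h.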
Turning to `Cc1cccc(Nc2cc(Cl)nc(SCC(=O)O)n2)c1C`, the outcome was inactive.
Consider `COc1ccccc1O`, for which the result was inactive.
As for `Oc1cccc(O)c1`, the outcome was inactive.
In the case of `CCCCCCCCCCCCOS(=O)(=O)O`, the result was inactive.
As for `O=C1O[C@H]([C@@H](O)CO)C(O)=C1O`, the outcome was inactive.
Same read-out and setting: for `CC(O)CN(CCN(CC(C)O)CC(C)O)CC(C)O` (configuration not stated) the value was “inactive”; for `NCCNCCNCCNCCN`, “inactive”.
`O=S(=O)(O)NC1CCCCC1`: the outcome was inactive.
The same measure, in the same setting: for `CC(O)COc1ccccc1` (configuration not stated) the value was “inactive”; for `CC12CCC(CC1)C(C)(C)O2`, “inactive”.
Consider `CCCCC(CC)COC(=O)c1ccccc1O` (configuration not stated), for which the result was inactive.
